# Results reported in PubChem BioAssay (Tox21).
# Results filed as inconclusive are left out. A call without a number means that no potency is given here. Values without a mark were called inactive. The source made the active and inactive calls. Calls follow the shape of the dose curve; as a rule, active = well fitted curve in the direction sought with a large enough effect in the repeat runs; inconclusive = weak or mixed curves; inactive = no such curve, though single readings can be large; an effect the other way counts as inactive or inconclusive.
# Columns and labels:
# [1] = qHTS RealTime-Glo MT Cell Viability Assay in HepG2 cells - 40 hour (AID 1224870); also: nearly all actives have a fitted effect of over 50% in size; also: potency is read from the fitted curve at half-maximal effect
# How it was run: (§1)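 HepG2 cells mixed with RealTime-Glo MT reagents (NanoLuc plus cell-permeant prosubstrate) were seeded at 600 cells/well, incubated 5 h at 37 C/5% CO2, then pinned with compounds in DMSO; nonlytic luminescence tracked viability during 40 h treatment.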
# [2] = A CellTox Green Cytotoxicity Assay to monitor cytotoxicity in HEK293 cells - 40 hour (AID 1224871); also: nearly all actives have a fitted effect of over 45% in size; also: potency is read from the fitted curve at half-maximal effect
# How it was run: (§2)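 Cytotoxicity was tracked continuously in HEK293 cells by a DNA-binding dye excluded from viable cells. Compounds were transferred in DMSO 5 h after seeding; fluorescence was recorded at intervals up to 40 h.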
# [3] = qHTS RealTime-Glo MT Cell Viability Assay in HepG2 cells - 8 hour (AID 1224873); also: nearly all actives have a fitted effect of over 55% in size
# How it was run: as §1
# [4] = A CellTox Green Cytotoxicity Assay to monitor cytotoxicity in HEK293 cells - 24 hour (AID 1224875); also: nearly all actives have a fitted effect of over 45% in size; also: potency is read from the fitted curve at half-maximal effect; as to activity change: series mostly up to about 77 µM
# How it was run: as §2
# [5] = qHTS RealTime-Glo MT Cell Viability Assay in HepG2 cells - 32 hour (AID 1224877); also: nearly all actives have a fitted effect of over 55% in size; also: potency is read from the fitted curve at half-maximal effect
# How it was run: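 Compound treatment began 5 h after plating HepG2 cells (600/well) with NanoLuc luciferase and prosubstrate. Plates stayed at 37 C for 40 h; luminescence was captured at six time points, 0 h through 40 h.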
# [6] = A CellTox Green Cytotoxicity Assay to monitor cytotoxicity in HepG2 cells - 24 hour (AID 1224878); also: nearly all actives have a fitted effect of over 45% in size; also: potency is read from the fitted curve at half-maximal effect
# How it was run: (§3)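 Real-time, homogeneous cytotoxicity readout: dead-cell DNA staining by CellTox Green in HepG2 monolayers, fluorescence measured at timed intervals up to 40 h of continuous compound exposure.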
# [7] = A CellTox Green Cytotoxicity Assay to monitor cytotoxicity in HepG2 cells - 40 hour (AID 1224879); also: nearly all actives have a fitted effect of over 40% in size; also: potency is read from the fitted curve at half-maximal effect
# How it was run: as §3
# [8] = qHTS RealTime-Glo MT Cell Viability Assay in HEK293 cells - 16 hour (AID 1224872); also: nearly all actives have a fitted effect of over 50% in size; also: potency is read from the fitted curve at half-maximal effect
# How it was run: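 Quantitative high-throughput screen of the Tox21 10K library in HEK293: cells and RealTime-Glo reagents plated together, compound added at 5 h, luminescence monitored through 40 h at 37 C.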
# [9] = qHTS RealTime-Glo MT Cell Viability Assay in HEK293 cells - 40 hour (AID 1224874); conditions: RealTime-Glo luminescence; max response: hits give low values; also: nearly all actives have a fitted effect of over 50% in size; also: potency is read from the fitted curve at half-maximal effect
# How it was run: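 Nonlytic bioluminescent viability monitoring. HEK293 at 600 cells/well with reagent; 5 h settle; compound transfer by pintool; plates held at 37 C and read at set time points.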
# [10] = A CellTox Green Cytotoxicity Assay to monitor cytotoxicity in HepG2 cells - 16 hour (AID 1224876); also: nearly all actives have a fitted effect of over 45% in size; also: potency is read from the fitted curve at half-maximal effect
# How it was run: as §3
structure (smiles),measurement,setting,value
O=C1CCC(C2CCCCC2)CC1,Potency,[1],inactive
same,Potency,[2],49 µM (active)
same,outcome,[3],inactive
same,Potency,[4],43.6 µM (active)
same,Potency,[5],inactive
same,Potency,[6],38.9 µM (active)
same,Potency,[7],38.9 µM (active)
CCC(=O)c1ccc2c(c1)N(CCCN(C)C)c1ccccc1S2,Potency,[1],inactive
same,Potency,[8],10.7 µM (active)
same,outcome,[3],inactive
same,Potency,[9],19 µM (active)
same,Potency,[4],inactive
same,Potency,[5],inactive
CCN(CCCc1ccccc1)CCCc1ccccc1,Potency,[1],inactive
same,Potency,[2],inactive
same,outcome,[3],inactive
same,Potency,[4],inactive
same,Potency,[10],inactive
same,Potency,[5],inactive
same,Potency,[6],inactive
CC(C)c1ccccc1,Potency,[1],inactive
same,Potency,[8],inactive
same,outcome,[3],inactive
same,max response,[9],1.09%
same,Potency,[4],inactive
same,Potency,[10],inactive
same,Potency,[5],inactive
same,Potency,[6],inactive
same,Potency,[7],inactive
CN1CCN(c2c(F)cc3c(=O)c(C(=O)O)cn(CCF)c3c2F)CC1,Potency,[1],inactive
same,Potency,[8],inactive
same,outcome,[3],inactive
same,max response,[9],10.4%
same,Potency,[4],5.35 µM (active)
same,Potency,[10],inactive
same,Potency,[5],inactive
same,Potency,[6],inactive
COc1ccc2nc(NC(=O)Nc3ccccc3)sc2c1,Potency,[1],inactive
same,Potency,[2],26.8 µM (active)
same,outcome,[3],inactive
same,Potency,[9],6.01 µM (active)
same,Potency,[10],inactive
same,Potency,[5],inactive
same,Potency,[7],4.25 µM (active)
Nc1ccc(Oc2ccc(N)c(N)c2)cc1,Potency,[1],inactive
same,Potency,[2],inactive
same,Potency,[4],inactive
same,Potency,[10],inactive
same,Potency,[5],inactive
ICCc1ccccc1,Potency,[1],9.57 µM (active)
same,Potency,[8],inactive
same,outcome,[3],inactive
same,max response,[9],22.5%
same,Potency,[10],inactive
same,Potency,[5],12.1 µM (active)
same,Potency,[6],inactive
same,Potency,[7],inactive
COc1cc2c(cc1N)oc1ccccc12,Potency,[1],inactive
same,Potency,[2],inactive
same,outcome,[3],inactive
same,Potency,[4],inactive
same,Potency,[10],inactive
same,Potency,[5],inactive
same,Potency,[6],inactive
same,Potency,[7],inactive
Cc1c(-c2ccccc2)oc2c(C(=O)OCCN3CCCCC3)cccc2c1=O,Potency,[1],inactive
same,Potency,[2],inactive
same,outcome,[3],inactive
same,Potency,[4],inactive
same,Potency,[10],inactive
same,Potency,[5],inactive
same,Potency,[6],inactive
CC1(O)CSC(C)(O)CS1 (centres undefined),Potency,[1],inactive
same,Potency,[2],inactive
same,outcome,[3],inactive
same,max response,[9],5.86%
same,Potency,[4],inactive
same,Potency,[10],inactive
same,Potency,[5],inactive
same,Potency,[6],inactive
same,Potency,[7],inactive
CCN(CC)CCOc1ccc(Cc2ccccc2)cc1,Potency,[1],inactive
same,Potency,[2],inactive
same,Potency,[8],inactive
same,outcome,[3],inactive
same,Potency,[4],inactive
same,Potency,[5],inactive
same,Potency,[7],26.8 µM (active)
O=C(O)C(=O)Cc1c[nH]c2ccccc12,Potency,[1],inactive
same,Potency,[2],inactive
same,outcome,[3],inactive
same,max response,[9],2.14%
same,Potency,[4],inactive
same,Potency,[10],inactive
same,Potency,[5],inactive
same,Potency,[6],inactive
CCCCNc1ccc(C(=O)OCCN(CC)CC)cc1,Potency,[1],inactive
same,Potency,[2],inactive
same,outcome,[3],inactive
same,max response,[9],-22.9%
same,Potency,[4],inactive
same,Potency,[10],inactive
same,Potency,[5],inactive
same,Potency,[6],inactive
same,Potency,[7],inactive
CC1=C2[C@H](/C=C(\C)C(=O)O)CC[C@@H](C)[C@H]2CC1,Potency,[1],inactive
same,Potency,[8],36 µM (active)
same,outcome,[3],inactive
same,Potency,[10],inactive
same,Potency,[5],inactive
same,Potency,[6],inactive
same,Potency,[7],inactive
CCOc1ccc(OCC)c(Cl)c1,Potency,[1],inactive
same,Potency,[8],inactive
same,outcome,[3],inactive
same,max response,[9],5.94%
same,Potency,[4],inactive
same,Potency,[10],inactive
same,Potency,[5],inactive
same,Potency,[6],inactive
same,Potency,[7],inactive
CCCCOc1cc(C(=O)NCCN(CC)CC)c2ccccc2n1,Potency,[1],inactive
same,outcome,[3],inactive
same,Potency,[4],inactive
same,Potency,[5],inactive
same,Potency,[6],21.3 µM (active)
same,Potency,[7],23.9 µM (active)
CC1(C)C(=O)N(Cl)C(=O)N1Br,Potency,[1],inactive
same,Potency,[2],inactive
same,outcome,[3],inactive
same,max response,[9],17%
same,Potency,[4],inactive
same,Potency,[10],inactive
same,Potency,[5],inactive
same,Potency,[6],inactive
same,Potency,[7],inactive
O=C(O)CN(CCN(CC(=O)O)CC(=O)O)CCN(CC(=O)O)CC(=O)O,"activity change, negative = cytotoxic",[1],0.22% [at 15.8 µM]
same,cytotoxicity increase,[2],19.7% [at 15.8 µM]
same,"viability change, negative = cytotoxic",[3],-0.356% [at 15.8 µM]
same,activity change,[4],"15.9% [at 15.8 µM, hits give high values]"
same,cytotoxicity increase,[10],29.9% [at 15.8 µM]
same,"activity change, negative = cytotoxic",[5],0.371% [at 15.8 µM]
same,cytotoxicity,[6],28.9% [at 15.8 µM]
same,cytotoxicity increase,[7],29.3% [at 15.8 µM]
CN(C)C(=O)NC1(c2ccccc2)CCN(CCC[C@]2(c3ccc(Cl)c(Cl)c3)CCCN(C(=O)c3ccccc3)C2)CC1,"activity change, negative = cytotoxic",[1],-4.9% [at 15.8 µM]
same,cytotoxicity increase,[2],31% [at 15.8 µM]
same,"viability change, negative = cytotoxic",[3],-6.85% [at 15.8 µM]
same,activity change,[4],"4.75% [at 15.8 µM, hits give high values]"
same,cytotoxicity increase,[10],15.3% [at 15.8 µM]
same,"activity change, negative = cytotoxic",[5],-9.2% [at 15.8 µM]
same,cytotoxicity,[6],19.6% [at 15.8 µM]
CC(=O)Oc1cc(C(C)C)c(OCCN(C)C)cc1C,Potency,[1],inactive
same,Potency,[2],inactive
same,outcome,[3],inactive
same,Potency,[4],inactive
same,Potency,[5],inactive
same,Potency,[6],inactive
same,Potency,[7],inactive
O=C1Nc2ccc([N+](=O)[O-])cc2C1=O,Potency,[1],inactive
same,Potency,[2],inactive
same,outcome,[3],inactive
same,Potency,[4],inactive
same,Potency,[5],inactive
same,Potency,[6],inactive
same,Potency,[7],inactive
Cc1ccccc1C(=O)Nc1ccc(C(=O)N2CCCC(O)c3cc(Cl)ccc32)c(C)c1 (centres undefined),Potency,[1],inactive
same,Potency,[2],inactive
same,outcome,[3],inactive
same,Potency,[4],inactive
same,Potency,[10],inactive
same,Potency,[5],inactive
same,Potency,[6],inactive
same,Potency,[7],inactive
CCOc1ccccc1N,Potency,[1],inactive
same,Potency,[8],inactive
same,outcome,[3],inactive
same,Potency,[4],inactive
same,Potency,[5],inactive
same,Potency,[6],inactive
same,Potency,[7],inactive
CC[C@H]1CC[C@H](NCc2cc3c(cc2OC)[C@H]2C[C@H]2C(=O)N3C)[C@H](c2ccccc2)N1,Potency,[1],inactive
same,Potency,[2],inactive
same,outcome,[3],inactive
same,Potency,[9],21.9 µM (active)
same,Potency,[4],inactive
same,Potency,[10],inactive
same,Potency,[5],inactive
Cc1ccc(C(C)C)cc1O,Potency,[1],inactive
same,Potency,[8],inactive
same,outcome,[3],inactive
same,max response,[9],-12%
same,Potency,[4],inactive
same,Potency,[5],inactive
OCc1c2ccccc2cc2ccccc12,Potency,[1],inactive
same,Potency,[2],inactive
same,outcome,[3],inactive
same,Potency,[4],inactive
same,Potency,[10],inactive
same,Potency,[5],inactive
same,Potency,[6],inactive
same,Potency,[7],inactive
CCOC(=O)COc1ccc2c(c1)CC(NCC(O)c1cccc(Cl)c1)CC2 (centres undefined),Potency,[1],inactive
same,Potency,[8],inactive
same,outcome,[3],inactive
same,max response,[9],-17.8%
same,Potency,[10],44 µM (active)
same,Potency,[5],inactive
CCCCCCn1c(=O)c2c(ncn2C)n(C)c1=O,Potency,[1],inactive
same,Potency,[2],inactive
same,Potency,[8],inactive
same,max response,[9],-1.75%
same,Potency,[4],inactive
same,Potency,[10],inactive
same,Potency,[5],inactive
same,Potency,[6],inactive
same,Potency,[7],inactive
CCCc1c2oc(C(=O)O)cc(=O)c2cc2c(=O)cc(C(=O)O)n(CC)c12,Potency,[1],inactive
same,Potency,[8],inactive
same,outcome,[3],inactive
same,max response,[9],1.42%
same,Potency,[10],inactive
same,Potency,[5],inactive
same,Potency,[6],inactive
same,Potency,[7],inactive
O=C1CCCCCCCCCCC(=O)OCCO1,Potency,[1],inactive
same,outcome,[3],inactive
same,max response,[9],-13.7%
same,Potency,[5],inactive
same,Potency,[6],21.9 µM (active)
same,Potency,[7],24.5 µM (active)
CCCCCCOc1ccc(N)cc1,Potency,[1],inactive
same,Potency,[2],43.6 µM (active)
same,outcome,[3],inactive
same,Potency,[4],49 µM (active)
same,Potency,[10],inactive
same,Potency,[5],inactive
O=Cc1ccc(O)c(O)c1O,Potency,[1],inactive
same,Potency,[2],inactive
same,Potency,[8],inactive
same,max response,[9],1.24%
same,Potency,[4],inactive
same,Potency,[10],inactive
same,Potency,[5],inactive
C=CCCCCCCCCO,Potency,[1],inactive
same,Potency,[8],inactive
same,outcome,[3],inactive
same,max response,[9],-15.3%
same,Potency,[5],inactive
CC/C=C\CCOC(=O)CCCCC,Potency,[1],inactive
same,Potency,[8],inactive
same,max response,[9],-9.86%
same,Potency,[4],inactive
same,Potency,[5],inactive
same,Potency,[6],inactive
same,Potency,[7],inactive
CCOc1ccc(NS(=O)(=O)c2ccc(N)cc2)nn1,Potency,[1],inactive
same,Potency,[2],inactive
same,outcome,[3],inactive
same,Potency,[4],inactive
same,Potency,[10],inactive
same,Potency,[5],inactive
same,Potency,[6],inactive
same,Potency,[7],inactive
COc1ccc(Nc2ccc(OC)cc2)cc1,Potency,[1],inactive
same,Potency,[2],inactive
same,outcome,[3],inactive
same,Potency,[9],28.1 µM (active)
same,Potency,[4],inactive
same,Potency,[10],inactive
same,Potency,[5],inactive
same,Potency,[6],inactive
same,Potency,[7],inactive
COC(=O)N[C@H](C(=O)N[C@@H](Cc1ccccc1)[C@@H](O)CN(Cc1ccc(-c2ccccn2)cc1)NC(=O)[C@@H](NC(=O)OC)C(C)(C)C)C(C)(C)C,Potency,[2],inactive
same,Potency,[8],inactive
same,max response,[9],-6.22%
same,Potency,[4],inactive
same,Potency,[5],inactive
COc1cc(Cl)ccc1Cl,Potency,[1],inactive
same,Potency,[8],inactive
same,outcome,[3],inactive
same,max response,[9],-0.591%
same,Potency,[10],inactive
same,Potency,[5],inactive
same,Potency,[6],inactive
